# Records with an inconclusive call do not appear. Active and inactive are the calls of the source. How the source made its calls, unless noted: active means hit-call score of the fitted dose curve at least 0.9, where 1 is the maximum; inactive means score below 0.9.
# Assays:
# [1] = BSK_3C_VCAM1: BioMAP Diversity Plus: 3C Assay for Vascular cell adhesion molecule 1 (VCAM1) Biomarker Activity (AID 2282999); settings: BioMAP 3C HUVEC, VCAM1 ELISA, cytokine-stimulated; actives raise or lower the signal
# Outline: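 Human umbilical vein endothelial cells were dosed with compound for 24 h, after which cell-surface VCAM-1 was quantified by ELISA. Bidirectional curve fitting used DMSO as negative control and activity baseline.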
# [2] = BSK_4H_Eotaxin3: BioMAP Diversity Plus: 4H Assay for Eotaxin 3 Biomarker Activity (AID 2283000); settings: primary human endothelial cells (HUVEC); actives raise or lower the signal;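 on outcome: CCL26 protein level quantified by ELISA in parallel with SRB cytotoxicity check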
# Outline: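 Chemicals were added to human umbilical vein endothelium cultures, and Eotaxin-3 was quantified by ELISA at 24 h. Values were derived by bidirectional fitting with DMSO serving as negative control and activity baseline.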
# [3] = molecular target: human Peroxisome Proliferator-activated Receptor alpha (PPARa), PPARA (gene 5465) (UniProt Q07869); experiment: ATG_PPARa_TRANS: Attagene TRANS-FACTORIAL HepG2 Assay for human Peroxisome Proliferator-activated Receptor alpha (PPARa) (AID 2283001; active means hit-call score of the fitted dose curve at least 0.9, where 1 is the maximum)
# Outline: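 Gain-of-signal endpoint: reporter mRNA induction relative to DMSO, detected by fluorescent RT-PCR and capillary electrophoresis. HepG2 cells transiently carried GAL4-UAS-driven reporter units plus NR-Gal4 fusion; exposure lasted 24 h.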
# [4] = molecular target: human Retinoic Acid Receptor beta (RARb), RARB (gene 5915) (UniProt P10826); experiment: ATG_RARb_TRANS: Attagene TRANS-FACTORIAL HepG2 Assay for human Retinoic Acid Receptor beta (AID 2283004; active means hit-call score of the fitted dose curve at least 0.9, where 1 is the maximum)
# Outline: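 Transient transfection of HepG2 with multiple reporter units → chemical dosing, 24 h → total RNA isolation → RT with oligo(dT) → reporter-specific PCR, 6-FAM primer extension, HpaI digest → capillary electrophoresis. Positive direction vs DMSO control.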
# [5] = molecular target: Retinoic acid receptor alpha (Homo sapiens) (UniProt P10276); experiment: ATG_RARa_TRANS: Attagene TRANS-FACTORIAL HepG2 Assay for human Retinoic Acid Receptor alpha (RARa) (AID 2283005; active means hit-call score of the fitted dose curve at least 0.9, where 1 is the maximum;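 on AC50: potency for increased reporter signal meaning RARa activation over DMSO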)
# Outline: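 HepG2 cells transiently transfected with multiple reporter units expressing chimeric RARα-GAL4 fusion, with GAL4-UAS-driven reporters. After 24 h compound exposure, reporter mRNA induction quantified by RT-PCR and capillary electrophoresis with fluorescent labeling; gain-of-signal fitted relative to DMSO control.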
# [6] = BSK_3C_Proliferation: Cell Proliferation Assessment in the BioMAP Diversity Plus: 3C Assay (AID 2283006); settings: primary human endothelial cells (HUVEC);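 on AC50: potency may reflect either rise or fall in cell number versus DMSO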
# Outline: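 Read-out is total protein by SRB absorbance at 560 nm, taken as a proxy for relative cell number. Primary human umbilical vein endothelium cultured below confluence was dosed for 48 h, TCA-fixed and SRB-stained; curves were fitted bidirectionally versus DMSO.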
# [7] = molecular target: Nuclear receptor subfamily 1 group I member 2 (Homo sapiens) (UniProt O75469); experiment: ATG_PXR_TRANS: Attagene TRANS-FACTORIAL HepG2 Assay for human Pregnane X Receptor (PXR) (AID 2283008; active means hit-call score of the fitted dose curve at least 0.9, where 1 is the maximum)
# Outline: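 Read-out is fluorescence of labelled reporter cDNA fragments separated by capillary electrophoresis after RT-PCR and HpaI digestion. Source: HepG2 cells carrying PXR-GAL4/UAS reporter constructs, treated 24 h; activity fitted upward relative to DMSO.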
# [8] = molecular target: human Retinoic Acid Receptor gamma (RARg), RARG (gene 5916) (UniProt P13631); experiment: ATG_RARg_TRANS: Attagene TRANS-FACTORIAL HepG2 Assay for human Retinoic Acid Receptor gamma (RARg) (AID 2283009; active means hit-call score of the fitted dose curve at least 0.9, where 1 is the maximum)
# Outline: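 Transient transfection of HepG2 with multi-reporter constructs, then 24 h chemical treatment. Total RNA isolated, reverse-transcribed, PCR-amplified, fluorescently labelled and resolved by capillary electrophoresis; activity scored as mRNA induction versus DMSO.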
# [9] = molecular target: Retinoic acid receptor RXR-alpha (Homo sapiens) (UniProt P19793); experiment: ATG_RXRa_TRANS: Attagene TRANS-FACTORIAL HepG2 Assay for human Retinoid X Receptor alpha (RXRa) (AID 2283012; active means hit-call score of the fitted dose curve at least 0.9, where 1 is the maximum)
# Outline: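 Transient transfection of human HepG2 with multiple GAL4-UAS reporter constructs; 24 h compound exposure; total RNA isolated, reverse-transcribed, PCR-amplified, 6-FAM labelled, HpaI-cut, resolved by capillary electrophoresis. Positive-direction fit versus DMSO.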
# [10] = molecular target: human Retinoid X Receptor beta (RXRb), RXRB (gene 6257) (UniProt P28702); experiment: ATG_RXRb_TRANS: Attagene TRANS-FACTORIAL HepG2 Assay for human Retinoid X Receptor beta (RXRb) (AID 2283013; active means hit-call score of the fitted dose curve at least 0.9, where 1 is the maximum)
# Outline: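 Transfect HepG2 with GAL4-UAS multi-reporter constructs (chimeric NR-Gal4, TRANS format); dose compound 24 h; isolate RNA, RT-PCR, FAM primer extension, HpaI digest; quantify by capillary electrophoresis; positive direction vs DMSO.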
# [11] = read-out: E-selectin (Homo sapiens) (UniProt P16581); experiment: BSK_3C_Eselectin: BioMAP Diversity Plus: 3C Assay for Eselectin Biomarker Activity (AID 2283015); settings: primary human endothelial cells (HUVEC); actives raise or lower the signal;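 on outcome: cell surface E-selectin protein quantified by ELISA 24 h after dosing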
# Outline: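 ELISA read-out of E-selectin on endothelial monolayers after 24 h chemical treatment. Human umbilical vein primary cells served as the system, with DMSO defining baseline activity for bidirectional fitting.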
# [12] = read-out: Interleukin-1 alpha (IL1a), IL1A (gene 3552); experiment: BSK_BE3C_IL1a: BioMAP Diversity Plus: BE3C Assay for Interleukin-1 alpha (IL1a) Biomarker Activity (AID 2283016); settings: primary human bronchial epithelial cells; actives raise or lower the signal
# Outline: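 BE3C primary human bronchial epithelium; cpd 24 h; IL-1a by ELISA; bidirectional fit vs DMSO; parallel SRB (0.1% SRB, 10% TCA fix, 560 nm) for cytotoxicity.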
# [13] = read-out: Monocyte Chemoattractant Protein-1 (MCP1), CCL2 (gene 6347); experiment: BSK_3C_MCP1: BioMAP Diversity Plus: 3C Assay for Monocyte Chemoattractant Protein-1 (MCP1) Biomarker Activity (AID 2283017); settings: primary human endothelial cells (HUVEC); actives raise or lower the signal
# Outline: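 ELISA read-out of MCP-1 from human umbilical vein endothelial cell cultures harvested 24 h post-dosing. Gain or loss of signal was fitted relative to DMSO.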
# [14] = read-out: Monocyte Chemoattractant Protein-1 (MCP1), CCL2 (gene 6347); experiment: BSK_4H_MCP1: BioMAP Diversity Plus: 4H Assay for Monocyte Chemoattractant Protein-1 (MCP1) Biomarker Activity (AID 2283018); settings: primary human endothelial cells (HUVEC); actives raise or lower the signal
# Outline: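 ELISA read-out of MCP-1 from human vascular endothelial primary cells taken at 24 hours after compound exposure. Activity was fitted in both directions relative to DMSO, which served as negative control.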
# [15] = read-out: Human Leukocyte Antigen - DR isotype (HLADR), HLA-DRA (gene 3122); experiment: BSK_3C_HLADR: BioMAP Diversity Plus: 3C Assay for Human Leukocyte Antigen - DR isotype (HLADR) Biomarker Activity (AID 2283019); settings: primary human endothelial cells (HUVEC); actives raise or lower the signal;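 on outcome: ELISA of cell-surface HLA-DR on HUVEC 24 h after dosing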
# Outline: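 ELISA readout of surface HLA-DR on human umbilical vein endothelium, taken 24 h after chemical treatment. Gain- and loss-of-signal were both fitted relative to DMSO.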
# [16] = molecular target: human RAR-related Orphan Receptor beta (RORb), RORB (gene 6096) (UniProt Q92753); experiment: ATG_RORb_TRANS: Attagene TRANS-FACTORIAL HepG2 Assay for human RAR-related Orphan Receptor beta (RORb) (AID 2283010; active means hit-call score of the fitted dose curve at least 0.9, where 1 is the maximum)
# Outline: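 Readout is reporter-gene mRNA induction, detected as fluorescence after RT-PCR and capillary electrophoresis, fitted for gain of signal against DMSO controls. Transiently transfected HepG2 liver cells carrying GAL4-UAS reporter constructs were treated for 24 hours.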
# [17] = molecular target: human RAR-related Orphan Receptor gamma (RORg), RORC (gene 6097) (UniProt P51449); experiment: ATG_RORg_TRANS: Attagene TRANS-FACTORIAL HepG2 Assay for human RAR-related Orphan Receptor gamma (RORg) (AID 2283011; active means hit-call score of the fitted dose curve at least 0.9, where 1 is the maximum)
# Outline: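 First, HepG2 liver cells were transfected with GAL4-UAS-driven reporter constructs and the RORg-Gal4 fusion. Next, they were treated with chemical for 24 h. Finally, reporter mRNA was quantified by RT-PCR and capillary electrophoresis, with upward activity fitted against DMSO.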
# [18] = molecular target: human Peroxisome Proliferator-activated Receptor delta (PPARd), PPARD (gene 5467) (UniProt Q03181); experiment: ATG_PPARd_TRANS: Attagene TRANS-FACTORIAL HepG2 Assay for human Peroxisome Proliferator-activated Receptor delta (PPARd) (AID 2283002; active means hit-call score of the fitted dose curve at least 0.9, where 1 is the maximum)
# Outline: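 Measured quantity: GAL4-UAS reporter transcript induction in HepG2 after 24 h chemical dosing, with NR-Gal4 chimeras supplied by transient transfection. Detection by RT-PCR and capillary electrophoresis; upward fit against DMSO.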
# [19] = molecular target: Peroxisome proliferator-activated receptor gamma (Homo sapiens) (UniProt P37231); experiment: ATG_PPARg_TRANS: Attagene TRANS-FACTORIAL HepG2 Assay for human Peroxisome Proliferator-activated Receptor-gamma (PPARg) (AID 2283007; active means hit-call score of the fitted dose curve at least 0.9, where 1 is the maximum)
# Outline: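 After 24 h of chemical exposure, transfected HepG2 cells carrying PPARγ-Gal4 chimera reporter constructs are lysed for RNA. Reporter transcripts are measured by RT-PCR and capillary electrophoresis with fluorescent labelling, and gain of signal is fitted versus DMSO.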
# human Peroxisome Proliferator-activated Receptor alpha (PPARa), PPARA (gene 5465), sequence (Q07869 whole entry, looked up, the tested form may be a part): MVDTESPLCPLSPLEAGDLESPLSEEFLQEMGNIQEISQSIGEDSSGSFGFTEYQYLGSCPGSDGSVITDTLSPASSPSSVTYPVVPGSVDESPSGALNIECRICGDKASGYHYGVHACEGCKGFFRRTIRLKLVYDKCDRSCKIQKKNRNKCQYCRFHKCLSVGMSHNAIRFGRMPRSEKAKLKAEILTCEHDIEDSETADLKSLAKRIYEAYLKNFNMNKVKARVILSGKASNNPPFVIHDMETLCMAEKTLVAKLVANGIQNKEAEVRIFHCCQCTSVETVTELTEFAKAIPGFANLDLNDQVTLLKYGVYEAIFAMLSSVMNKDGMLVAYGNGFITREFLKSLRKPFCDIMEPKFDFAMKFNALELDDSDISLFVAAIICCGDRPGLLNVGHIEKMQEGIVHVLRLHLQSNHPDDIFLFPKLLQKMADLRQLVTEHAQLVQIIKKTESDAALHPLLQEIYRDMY
# Retinoic acid receptor alpha (Homo sapiens), sequence (P10276 whole entry, looked up, the tested form may be a part): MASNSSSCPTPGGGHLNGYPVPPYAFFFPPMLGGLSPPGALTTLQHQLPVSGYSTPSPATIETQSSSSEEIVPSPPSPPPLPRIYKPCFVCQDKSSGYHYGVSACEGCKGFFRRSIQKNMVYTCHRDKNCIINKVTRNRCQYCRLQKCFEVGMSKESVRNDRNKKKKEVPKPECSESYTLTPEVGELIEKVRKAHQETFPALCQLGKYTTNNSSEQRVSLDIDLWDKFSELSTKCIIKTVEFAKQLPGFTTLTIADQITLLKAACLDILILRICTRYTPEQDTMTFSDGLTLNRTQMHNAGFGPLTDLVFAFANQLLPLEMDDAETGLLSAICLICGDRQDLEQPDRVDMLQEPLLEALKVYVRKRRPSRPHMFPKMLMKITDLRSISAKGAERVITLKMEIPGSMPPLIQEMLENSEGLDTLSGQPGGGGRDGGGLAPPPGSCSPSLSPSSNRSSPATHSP
# human RAR-related Orphan Receptor beta (RORb), RORB (gene 6096), sequence (Q92753 whole entry, looked up, the tested form may be a part): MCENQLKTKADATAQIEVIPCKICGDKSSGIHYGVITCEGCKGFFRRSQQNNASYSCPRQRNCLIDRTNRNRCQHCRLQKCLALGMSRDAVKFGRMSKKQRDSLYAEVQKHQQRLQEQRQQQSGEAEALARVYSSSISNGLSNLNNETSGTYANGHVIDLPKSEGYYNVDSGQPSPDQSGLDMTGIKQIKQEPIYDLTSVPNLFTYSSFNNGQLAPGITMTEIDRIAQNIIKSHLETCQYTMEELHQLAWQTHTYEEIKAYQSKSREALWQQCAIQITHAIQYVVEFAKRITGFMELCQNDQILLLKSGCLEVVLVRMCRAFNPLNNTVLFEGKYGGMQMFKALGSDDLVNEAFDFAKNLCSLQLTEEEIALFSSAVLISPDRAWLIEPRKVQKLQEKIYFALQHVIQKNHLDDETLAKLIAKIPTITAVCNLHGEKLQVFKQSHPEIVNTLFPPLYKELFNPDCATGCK
# Retinoic acid receptor RXR-alpha (Homo sapiens), sequence (P19793 whole entry, looked up, the tested form may be a part): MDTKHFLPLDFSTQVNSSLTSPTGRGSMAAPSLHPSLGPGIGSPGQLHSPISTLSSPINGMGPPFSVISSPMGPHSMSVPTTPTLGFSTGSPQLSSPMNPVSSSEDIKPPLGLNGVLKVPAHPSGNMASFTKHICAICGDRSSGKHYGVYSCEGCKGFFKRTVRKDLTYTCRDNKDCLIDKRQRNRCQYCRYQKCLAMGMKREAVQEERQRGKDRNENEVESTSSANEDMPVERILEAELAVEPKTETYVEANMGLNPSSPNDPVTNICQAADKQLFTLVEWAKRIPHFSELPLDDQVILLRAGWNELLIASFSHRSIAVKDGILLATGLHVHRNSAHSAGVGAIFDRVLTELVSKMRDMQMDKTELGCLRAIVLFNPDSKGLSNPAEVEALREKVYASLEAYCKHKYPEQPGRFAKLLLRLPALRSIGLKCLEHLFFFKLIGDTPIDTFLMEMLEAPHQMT
# human Retinoic Acid Receptor gamma (RARg), RARG (gene 5916), sequence (P13631 whole entry, looked up): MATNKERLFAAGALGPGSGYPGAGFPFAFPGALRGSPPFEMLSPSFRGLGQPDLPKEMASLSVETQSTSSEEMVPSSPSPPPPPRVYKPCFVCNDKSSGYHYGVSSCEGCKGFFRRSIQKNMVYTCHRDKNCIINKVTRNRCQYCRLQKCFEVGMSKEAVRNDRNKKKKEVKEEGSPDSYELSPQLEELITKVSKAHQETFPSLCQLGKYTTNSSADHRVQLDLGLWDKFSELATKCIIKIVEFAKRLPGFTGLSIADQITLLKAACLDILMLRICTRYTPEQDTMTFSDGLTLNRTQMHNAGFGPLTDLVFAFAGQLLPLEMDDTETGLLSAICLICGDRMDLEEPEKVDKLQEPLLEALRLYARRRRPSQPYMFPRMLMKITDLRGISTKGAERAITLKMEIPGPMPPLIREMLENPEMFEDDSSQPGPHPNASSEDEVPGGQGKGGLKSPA
# human Retinoic Acid Receptor beta (RARb), RARB (gene 5915), sequence (P10826 whole entry, looked up): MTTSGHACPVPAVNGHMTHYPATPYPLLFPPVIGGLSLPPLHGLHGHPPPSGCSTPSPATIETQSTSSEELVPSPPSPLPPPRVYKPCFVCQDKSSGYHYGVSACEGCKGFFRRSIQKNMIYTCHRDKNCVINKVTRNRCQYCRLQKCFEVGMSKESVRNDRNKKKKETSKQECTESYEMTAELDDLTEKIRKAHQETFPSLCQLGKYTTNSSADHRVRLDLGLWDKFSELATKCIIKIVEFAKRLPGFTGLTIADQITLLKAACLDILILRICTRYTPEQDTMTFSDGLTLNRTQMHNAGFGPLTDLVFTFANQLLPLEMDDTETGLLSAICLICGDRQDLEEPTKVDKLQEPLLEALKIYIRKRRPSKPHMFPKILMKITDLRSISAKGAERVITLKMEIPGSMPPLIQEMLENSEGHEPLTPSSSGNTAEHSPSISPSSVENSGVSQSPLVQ
# Nuclear receptor subfamily 1 group I member 2 (Homo sapiens), sequence (O75469 whole entry, looked up, the tested form may be a part): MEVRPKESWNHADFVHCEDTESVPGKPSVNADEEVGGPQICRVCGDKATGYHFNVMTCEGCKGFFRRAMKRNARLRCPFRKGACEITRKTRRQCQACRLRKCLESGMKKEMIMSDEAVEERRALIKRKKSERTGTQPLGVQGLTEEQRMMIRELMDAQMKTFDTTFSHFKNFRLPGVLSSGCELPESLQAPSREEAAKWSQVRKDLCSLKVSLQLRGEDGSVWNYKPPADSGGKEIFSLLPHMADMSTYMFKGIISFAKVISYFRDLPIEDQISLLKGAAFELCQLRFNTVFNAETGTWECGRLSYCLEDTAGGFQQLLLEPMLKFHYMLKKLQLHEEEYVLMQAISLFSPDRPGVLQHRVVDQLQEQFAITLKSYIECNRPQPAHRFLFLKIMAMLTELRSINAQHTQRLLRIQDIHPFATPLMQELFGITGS
# human RAR-related Orphan Receptor gamma (RORg), RORC (gene 6097), sequence (P51449 whole entry, looked up, the tested form may be a part): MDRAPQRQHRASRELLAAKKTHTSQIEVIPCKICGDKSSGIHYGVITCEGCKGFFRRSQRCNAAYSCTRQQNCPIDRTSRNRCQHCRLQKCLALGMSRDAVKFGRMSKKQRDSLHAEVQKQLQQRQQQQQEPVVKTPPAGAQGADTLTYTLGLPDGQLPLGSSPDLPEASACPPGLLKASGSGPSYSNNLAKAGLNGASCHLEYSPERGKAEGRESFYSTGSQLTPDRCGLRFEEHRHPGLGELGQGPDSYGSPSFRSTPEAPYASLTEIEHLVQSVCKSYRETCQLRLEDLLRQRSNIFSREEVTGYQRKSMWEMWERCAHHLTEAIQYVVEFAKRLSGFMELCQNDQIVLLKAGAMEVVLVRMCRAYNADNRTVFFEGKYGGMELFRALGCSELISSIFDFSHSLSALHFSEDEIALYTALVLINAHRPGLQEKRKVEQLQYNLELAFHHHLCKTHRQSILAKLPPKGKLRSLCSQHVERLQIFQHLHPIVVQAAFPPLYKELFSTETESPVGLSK
# E-selectin (Homo sapiens), sequence (P16581 whole entry, looked up): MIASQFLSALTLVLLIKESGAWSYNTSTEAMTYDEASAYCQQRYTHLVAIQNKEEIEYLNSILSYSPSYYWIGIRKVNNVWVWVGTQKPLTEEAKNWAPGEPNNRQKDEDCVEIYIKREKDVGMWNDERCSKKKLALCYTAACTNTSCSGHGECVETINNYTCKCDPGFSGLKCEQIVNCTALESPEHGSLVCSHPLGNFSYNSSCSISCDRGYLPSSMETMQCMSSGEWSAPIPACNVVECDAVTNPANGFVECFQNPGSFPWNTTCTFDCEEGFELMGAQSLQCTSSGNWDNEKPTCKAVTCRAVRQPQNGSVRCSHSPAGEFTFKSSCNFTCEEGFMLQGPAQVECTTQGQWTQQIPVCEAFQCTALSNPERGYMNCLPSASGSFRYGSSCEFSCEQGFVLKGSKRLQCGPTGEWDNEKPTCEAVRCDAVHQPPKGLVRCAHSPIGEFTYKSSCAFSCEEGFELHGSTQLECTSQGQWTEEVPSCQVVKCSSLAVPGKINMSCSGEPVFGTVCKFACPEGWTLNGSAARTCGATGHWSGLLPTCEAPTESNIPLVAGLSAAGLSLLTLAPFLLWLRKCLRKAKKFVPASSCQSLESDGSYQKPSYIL
# human Retinoid X Receptor beta (RXRb), RXRB (gene 6257), sequence (P28702 whole entry, looked up, the tested form may be a part): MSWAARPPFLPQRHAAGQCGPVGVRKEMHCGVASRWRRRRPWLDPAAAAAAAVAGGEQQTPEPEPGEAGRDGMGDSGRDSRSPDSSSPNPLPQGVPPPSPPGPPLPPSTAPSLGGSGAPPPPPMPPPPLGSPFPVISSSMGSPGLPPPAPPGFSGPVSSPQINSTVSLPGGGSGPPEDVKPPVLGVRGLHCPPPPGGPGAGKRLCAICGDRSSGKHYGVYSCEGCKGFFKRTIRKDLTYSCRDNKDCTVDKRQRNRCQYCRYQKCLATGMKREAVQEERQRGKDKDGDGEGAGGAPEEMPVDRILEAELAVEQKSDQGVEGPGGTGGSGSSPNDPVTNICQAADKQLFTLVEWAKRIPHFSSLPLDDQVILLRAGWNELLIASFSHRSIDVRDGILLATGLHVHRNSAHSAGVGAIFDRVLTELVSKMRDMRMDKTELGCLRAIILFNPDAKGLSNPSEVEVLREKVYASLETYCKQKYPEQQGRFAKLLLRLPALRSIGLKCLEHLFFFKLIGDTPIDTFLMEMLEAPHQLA
smiles,measurement,setting,value
CCNc1nc(Cl)nc(NCC)n1,outcome,[1],inactive
same,outcome,[2],inactive
same,outcome,[3],inactive
same,outcome,[4],inactive
same,outcome,[5],inactive
same,outcome,[6],inactive
same,outcome,[7],inactive
same,outcome,[8],inactive
same,outcome,[9],inactive
same,outcome,[10],inactive
same,outcome,[11],inactive
same,outcome,[12],inactive
same,outcome,[13],inactive
same,outcome,[14],inactive
same,outcome,[15],inactive
Cc1cc(Cl)ccc1OCC(=O)O,outcome,[1],inactive
same,outcome,[2],inactive
same,outcome,[3],inactive
same,outcome,[6],inactive
same,outcome,[7],inactive
same,outcome,[16],inactive
same,outcome,[17],inactive
same,outcome,[11],inactive
same,outcome,[12],inactive
same,outcome,[13],inactive
same,outcome,[14],inactive
same,outcome,[15],inactive
Cc1c(F)c(F)c(COC(=O)C2C(/C=C(\Cl)C(F)(F)F)C2(C)C)c(F)c1F (configuration not stated),outcome,[1],inactive
same,outcome,[2],inactive
same,outcome,[3],inactive
same,outcome,[4],inactive
same,AC50,[5],36.7 µM (active)
same,AC50,[6],20 µM (active)
same,AC50,[7],22.6 µM (active)
same,outcome,[8],inactive
same,outcome,[16],inactive
same,outcome,[10],inactive
same,AC50,[11],12 µM (active)
same,outcome,[12],inactive
same,outcome,[13],inactive
same,outcome,[14],inactive
same,AC50,[15],14.8 µM (active)
CS/C(C)=N/OC(=O)N(C)SN(C)C(=O)O/N=C(\C)SC,AC50,[1],24.6 µM (active)
same,AC50,[2],29.2 µM (active)
same,outcome,[4],inactive
same,AC50,[6],5.82 µM (active)
same,outcome,[8],inactive
same,outcome,[17],inactive
same,outcome,[9],inactive
same,AC50,[11],30 µM (active)
same,outcome,[12],inactive
same,AC50,[13],29.6 µM (active)
same,AC50,[14],29.3 µM (active)
same,AC50,[15],15.8 µM (active)
O=C(O)COc1nc(Cl)c(Cl)cc1Cl,outcome,[1],inactive
same,outcome,[2],inactive
same,outcome,[18],inactive
same,outcome,[4],inactive
same,outcome,[5],inactive
same,outcome,[6],inactive
same,AC50,[19],50 µM (active)
same,outcome,[7],inactive
same,outcome,[8],inactive
same,outcome,[10],inactive
same,outcome,[11],inactive
same,outcome,[12],inactive
same,outcome,[13],inactive
same,outcome,[14],inactive
same,outcome,[15],inactive
CC(C)(C)c1ccc(CSc2cnn(C(C)(C)C)c(=O)c2Cl)cc1,outcome,[1],inactive
same,AC50,[2],0.782 µM (active)
same,outcome,[3],inactive
same,outcome,[4],inactive
same,outcome,[5],inactive
same,AC50,[6],9.12 µM (active)
same,AC50,[19],10.5 µM (active)
same,outcome,[7],inactive
same,outcome,[8],inactive
same,outcome,[17],inactive
same,outcome,[9],inactive
same,outcome,[10],inactive
same,AC50,[11],3.97 µM (active)
same,outcome,[12],inactive
same,AC50,[13],10.4 µM (active)
same,AC50,[14],0.221 µM (active)
same,AC50,[15],3.97 µM (active)
N#CC(CCc1ccc(Cl)cc1)(Cn1cncn1)c1ccccc1 (configuration not stated),outcome,[1],inactive
same,outcome,[2],inactive
same,outcome,[18],inactive
same,outcome,[4],inactive
same,outcome,[5],inactive
same,AC50,[6],14.1 µM (active)
same,outcome,[7],inactive
same,outcome,[8],inactive
same,outcome,[17],inactive
same,outcome,[9],inactive
same,outcome,[10],inactive
same,outcome,[11],inactive
same,outcome,[12],inactive
same,outcome,[13],inactive
same,outcome,[14],inactive
same,outcome,[15],inactive

# — PubChem BioAssay (EPA / NIEHS)
